# From PubChem BioAssay (NCI)
# The panel holds about 83,000 compounds, 20% with a hit somewhere; the sample as a whole holds those more often.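 Cell lines were cultured in 96-well plates, exposed to a single compound concentration, and assessed for percent growth 48 hours later.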 Calls of active or inactive are those of the source. How the source made its calls: active means growth percent below 10; inactive means the rest.
# Experiments:
# Test in all cases: NCI-60 one-dose screen, 48 h (100 = growth as untreated, 0 = no growth, -100 = all killed)
# Details in all cases: 10 µM
# [1] = system: SK-MEL-2 melanoma
# [2] = system: EKVX NSCLC
# [3] = system: SN12C renal
# [4] = system: UO-31 renal
# [5] = system: TK-10 renal
# [6] = system: ACHN renal
# [7] = system: CAKI-1 renal
# [8] = system: A498 renal
# [9] = system: MOLT-4 leukemia
# [10] = system: RPMI-8226 leukemia
# [11] = system: OVCAR-8 ovarian
# [12] = system: OVCAR-5 ovarian
# [13] = system: OVCAR-4 ovarian
# [14] = system: SK-OV-3 ovarian
# [15] = system: IGROV1 ovarian
# [16] = system: OVCAR-3 ovarian
# [17] = system: HS 578T breast
# [18] = system: NCI/ADR-RES ovarian
# [19] = system: CCRF-CEM leukemia
# [20] = system: SR leukemia
SMILES,growth [1],growth [2],growth [3],growth [4],growth [5],growth [6],growth [7],growth [8],growth [9],growth [10],growth [11],growth [12],growth [13],growth [14],growth [15],growth [16],growth [17],growth [18],growth [19],growth [20]
O=C(NCc1cn(Cc2cccc(Oc3ccccc3)c2)nn1)c1cccnc1Nc1ccccc1,55.1% (inactive),58.7% (inactive),50.2% (inactive),54.4% (inactive),85.2% (inactive),54.5% (inactive),48.1% (inactive),19.7% (inactive),38% (inactive),52.7% (inactive),62.6% (inactive),89.1% (inactive),74.9% (inactive),49.6% (inactive),94.1% (inactive),42.1% (inactive),54.7% (inactive),23.6% (inactive),–,–
C#CCNCCCN1C(=O)c2ccc3c4c(ccc(c24)C1=O)C(=O)N(CCCNCC#C)C3=O,-21.5% (active),-79.3% (active),-97.7% (active),–,-11.3% (active),-33.1% (active),-77.9% (active),-96.2% (active),-13.1% (active),12.5% (inactive),-31.1% (active),-73.6% (active),-97.8% (active),-42.7% (active),-75.1% (active),-27.6% (active),-22.9% (active),-32% (active),-0.672% (active),-21.1% (active)
CC(=O)Nc1nc(C)c(C(=O)NNC=O)s1,62.7% (inactive),101% (inactive),98.7% (inactive),100% (inactive),–,108% (inactive),109% (inactive),104% (inactive),98.1% (inactive),118% (inactive),102% (inactive),108% (inactive),118% (inactive),141% (inactive),13% (inactive),98.6% (inactive),77% (inactive),104% (inactive),101% (inactive),105% (inactive)
COc1cc(C2c3cc4c(cc3C(O)C(CO)C2CO)OCO4)cc(OC)c1OC (stereo not drawn),32.2% (inactive),7.57% (active),46.1% (inactive),–,46.7% (inactive),53.9% (inactive),65.9% (inactive),-0.141% (active),16.8% (inactive),30.1% (inactive),30% (inactive),50.9% (inactive),51% (inactive),15.9% (inactive),13.9% (inactive),-44.5% (active),-8.11% (active),79.2% (inactive),15.6% (inactive),6.26% (active)
COc1ccc2nc(/C=C/c3ccc(N(C)C)cc3)sc2c1,101% (inactive),96.9% (inactive),91.4% (inactive),–,103% (inactive),104% (inactive),97.6% (inactive),71.7% (inactive),77.7% (inactive),104% (inactive),115% (inactive),97.4% (inactive),107% (inactive),197% (inactive),82.5% (inactive),103% (inactive),102% (inactive),93.1% (inactive),82.6% (inactive),86.1% (inactive)
COc1cc(-c2nc(-c3nnc(-c4cccnc4)o3)c3ccccn23)cc(OC)c1OC,111% (inactive),106% (inactive),99.6% (inactive),74.9% (inactive),109% (inactive),99% (inactive),104% (inactive),83% (inactive),93.7% (inactive),60.9% (inactive),73.8% (inactive),110% (inactive),123% (inactive),108% (inactive),103% (inactive),129% (inactive),103% (inactive),82.2% (inactive),–,104% (inactive)
S=C(Cc1ccc(-c2ccccc2)cc1)N1CCOCC1,88.5% (inactive),95.4% (inactive),99.8% (inactive),83.9% (inactive),99.7% (inactive),98.4% (inactive),90.4% (inactive),82% (inactive),99.7% (inactive),96.5% (inactive),102% (inactive),–,101% (inactive),102% (inactive),113% (inactive),104% (inactive),97.8% (inactive),103% (inactive),91.8% (inactive),101% (inactive)
O=[N+]([O-])C1CC2C=CC1C2 (stereo not drawn),92.8% (inactive),92.7% (inactive),102% (inactive),80.8% (inactive),112% (inactive),106% (inactive),95.1% (inactive),78.2% (inactive),96.1% (inactive),111% (inactive),102% (inactive),104% (inactive),99.7% (inactive),102% (inactive),103% (inactive),91.6% (inactive),97.9% (inactive),95.6% (inactive),–,92.4% (inactive)
COc1ccc(Cn2cc3c(c2-c2ccccc2)CC(C)(C)c2cnoc2-3)cc1,53% (inactive),38.7% (inactive),50.6% (inactive),–,75% (inactive),53.9% (inactive),6.85% (active),49.4% (inactive),40% (inactive),32.2% (inactive),50.4% (inactive),78% (inactive),60.4% (inactive),20% (inactive),44.6% (inactive),6.6% (active),9.84% (active),18.7% (inactive),22.7% (inactive),24.5% (inactive)
Cn1cnc([N+](=O)[O-])c1Sc1nnc(-c2ccccc2)c(-c2ccccc2)n1,73% (inactive),119% (inactive),72.2% (inactive),55.3% (inactive),48.1% (inactive),65.9% (inactive),-7.14% (active),97.9% (inactive),41% (inactive),43.8% (inactive),102% (inactive),93.6% (inactive),73.9% (inactive),120% (inactive),72% (inactive),51.3% (inactive),106% (inactive),82.3% (inactive),8.92% (active),–
CC1(C)Cc2c(cn(Cc3ccccc3)c2-c2ccccc2)-c2oncc21,102% (inactive),85.2% (inactive),97% (inactive),89.7% (inactive),106% (inactive),99.9% (inactive),79.8% (inactive),126% (inactive),86.1% (inactive),74.8% (inactive),101% (inactive),111% (inactive),98.5% (inactive),96.4% (inactive),121% (inactive),110% (inactive),103% (inactive),92.5% (inactive),94.2% (inactive),–
O=C(c1ccccc1)C(Sc1ccccc1)c1ccccc1 (stereo not drawn),62% (inactive),106% (inactive),87.7% (inactive),79.9% (inactive),101% (inactive),34.5% (inactive),82.5% (inactive),92.1% (inactive),67% (inactive),81.7% (inactive),–,96% (inactive),78.7% (inactive),103% (inactive),83.8% (inactive),109% (inactive),–,82.7% (inactive),89.9% (inactive),49.2% (inactive)
COC(=O)[C@]12CC[C@@H](C)[C@H](C)[C@@H]1C1=CC[C@@H]3[C@@]4(C)CC(=O)[C@H](O)[C@@]5(C)COC(=C45)C[C@@]3(C)[C@]1(C)CC2,-74.1% (active),-55.5% (active),–,-87.5% (active),-76.5% (active),-83.8% (active),-36.9% (active),-84.1% (active),-54.9% (active),-32% (active),-45.2% (active),-40.4% (active),-85.3% (active),-68.3% (active),-44.9% (active),-84.7% (active),-5.08% (active),-59.7% (active),-40.1% (active),-31.7% (active)
CCN(CC)c1ccc(/C=C/C2=[N+](C)c3ccccc3C2(C)C)c(C)c1,-12.7% (active),10.6% (inactive),–,8.27% (active),9.49% (active),5.97% (active),15.5% (inactive),3.94% (active),-20.4% (active),-25.7% (active),8.1% (active),30.6% (inactive),18.4% (inactive),-6.99% (active),31.8% (inactive),8.86% (active),41.8% (inactive),33.4% (inactive),4.91% (active),-14.6% (active)
CCOC(=S)Sc1ccc([N+](=O)[O-])cc1[N+](=O)[O-],91.4% (inactive),98% (inactive),–,78.1% (inactive),94% (inactive),60.4% (inactive),29.9% (inactive),88.2% (inactive),48.5% (inactive),11.9% (inactive),93.3% (inactive),99.2% (inactive),113% (inactive),97.1% (inactive),99.2% (inactive),62.2% (inactive),98% (inactive),102% (inactive),14.4% (inactive),18.3% (inactive)
